92 compounds from PubChem BioAssay AID1851 (National Center for Advancing Translational Sciences (NCATS), 2009) can be followed below.

Structures are written as SMILES. Values joined by “and” are separate entries in the source; they are usually repeats but may differ in a detail not shown here. Equal entries are not always repeated. The whole screen tested about 16,000 compounds, of which about 5,800 (36%) were called active. Roughly 23% stayed inconclusive and do not appear here. Some of the results follow. Values without a mark were called inactive. Calls come from the whole dose curve; as a rule, active = well fitted curve in the direction sought with a large enough effect; inconclusive = small, poorly fitted or top-dose-only effect, or effect the other way; inactive = no such curve, though single readings can be large or run the other way.
% is set by controls: 0 for no effect and ±100 for the full control effect.

The target of the assay is Cytochrome P450 2C19 (Homo sapiens) (UniProt P33261). In words: Cytochrome panel assay with activity outcomes. The following applies: recombinant CYP, pro-luciferin dealkylation, luminescence, p450-cyp2c19; series mostly up to 57.1 µM.
Cytochrome P450 2C19 (Homo sapiens), sequence (P33261 whole entry, looked up): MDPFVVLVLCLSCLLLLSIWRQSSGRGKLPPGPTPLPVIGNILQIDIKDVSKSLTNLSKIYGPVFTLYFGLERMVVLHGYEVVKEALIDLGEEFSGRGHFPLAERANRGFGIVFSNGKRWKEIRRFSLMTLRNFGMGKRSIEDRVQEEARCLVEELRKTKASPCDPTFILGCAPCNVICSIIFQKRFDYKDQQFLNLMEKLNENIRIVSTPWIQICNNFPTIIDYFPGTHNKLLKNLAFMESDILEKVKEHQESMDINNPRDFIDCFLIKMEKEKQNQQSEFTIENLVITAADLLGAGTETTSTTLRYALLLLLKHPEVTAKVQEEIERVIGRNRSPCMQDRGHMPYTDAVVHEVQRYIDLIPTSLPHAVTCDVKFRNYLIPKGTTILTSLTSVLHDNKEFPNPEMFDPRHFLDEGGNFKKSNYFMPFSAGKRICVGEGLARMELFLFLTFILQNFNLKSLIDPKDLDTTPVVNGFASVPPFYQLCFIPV
For `C#CCN(C)CCCOc1ccc(Cl)cc1Cl`, the AC50 is 5.01 µM (active) and 2.51 µM (active).
With `COc1ccc(-c2cc(C(=O)O)c3c(C)nn(-c4ccccn4)c3n2)cc1`, the AC50 result was “inactive”.
For the compound `COC(=O)[C@@]1(Cc2ccc(F)cc2)[C@@H]2C(=CC(=O)[C@H]2CC(=O)C(=O)N2CCCC2)CN1C(=O)c1ccccc1`, the half-maximal activity concentration (AC50) is 31.6 µM (active).
Same read-out and setting: for `Cc1ccc(SCCCn2cnc3ccccc3c2=O)cc1` the value was 2.24 µM (active).
Consider `CCOC(=O)C1=C(C)NC2(O)c3ccccc3C(=O)C12O` (configuration not stated), for which the AC50 entry was “inactive”.
Turning to `Cc1cc(C(=O)N[C@@H](c2ccccc2)[C@]2(C)C[C@H]2[C@@H](C)C(=O)Nc2ccc3ccccc3c2)n(C)n1`, the concentration at half-maximal activity (AC50) is 10 µM (active).
Take `O=C(NCc1cccnc1)C1COc2ccccc2O1` (configuration not stated): the AC50 is 8.91 µM (active).
The same measure, in the same setting: in the case of `CSc1nnc(-c2sc(-c3ccccc3)nc2C)n1C` it was “inactive”.
Take `COc1ccccc1OC[C@H](O)COC(N)=O`: the AC50 entry is “inactive”.
Same read-out and setting: in the case of `Cc1occc1C(=O)NNC(=O)Cc1ccccc1` it was 10 µM (active); in that of `CCNC(=O)COC(=O)c1cc(=O)[nH]c2ccccc12`, “inactive”; in that of `O=c1c(-c2ccccc2)nc2cnc(N3CCNCC3)nc2n1-c1ccccc1`, “inactive”.
As to `CS(=O)(=O)Nc1c(O)ccc2c1CCC[C@H]2C1=NCCN1`, the AC50 entry is “inactive”.
Turning to `O=C1c2ccccc2C(=O)N1CCSC(=S)N1CCOCC1`, the AC50 is 1.58 µM (active).
With `COc1ccc2c(c1)OC1=C(C(=O)CCC1)C2C1=C(O)CCCC1=O` (configuration not stated), the AC50 was 15.8 µM (active).
With `COc1cccc(-c2[nH]nc3c2C(c2ccsc2)C(C#N)=C(N)O3)c1` (configuration not stated), the concentration at half-maximal activity (AC50) was 0.447 µM (active).
Consider `C=CCOc1cccc(/C=N/NC(=O)C(=O)NCc2ccco2)c1`, for which the AC50 entry is “inactive”.
Consider `Cc1cccc(NC(=O)CSc2nc3ccccc3c3nc(CCc4c(C)n[nH]c4C)nn23)c1`, for which the AC50 was 7.94 µM (active).
For `O=c1ccc(-c2ccccc2)n[nH]1`, the activity, negative = inhibition was 13.5% [at 11.4 µM].
For `CN(C)C(=O)c1ccc(-c2ccc3ncnc(N4CCNCC4)c3c2)cc1`, the AC50 result was “inactive”.
With `Cc1ccc(-c2ccc(/C=N\NC(=O)c3cc4c(ccc5ccccc54)o3)o2)cc1[N+](=O)[O-]`, the AC50 result is “inactive”.
The same measure, in the same setting: for `COc1ccc(C(=O)N2CCC3(CCCN(Cc4ccncc4)C3)CC2)cc1` the value was “inactive”.
For `NS(=O)(=O)Cc1noc2ccccc12`, the AC50 result is “inactive”.
With `Cn1ncc(C#N)c1NC(=O)C1CC(c2ccc(Cl)cc2)=NO1` (configuration not stated), the AC50 was 0.316 µM (active).
Turning to `CCNc1ncc2nc(CCc3ccccc3)c(=O)n(CCOC)c2n1`, the AC50 was 10 µM (active).
Still for that read-out and setting: in the case of `COCCn1c(=O)c(-c2ccccc2)nc2cnc(OC)nc21` it was “inactive”.
For the compound `COc1ccc(C2C(C#N)=C(N)Oc3n[nH]c(C)c32)cc1CN1CCN(c2ccc(F)cc2)CC1` (configuration not stated), the AC50 is 5.01 µM (active).
As to `Nc1ccc(N2C(=O)c3ccccc3C2=O)c(Cl)c1`, the AC50 result is “inactive”.
With `CCCOc1ccccc1C1CC(=O)NC(C)=C1C(=O)OCC(C)C` (configuration not stated), the AC50 is 1.41 µM (active).
On to `C[C@@H]1CCc2cc(F)cc3c(=O)c(C(=O)O)cn1c23`, for which the AC50 result was “inactive”.
As to `FC(F)(F)c1cccc(-c2nc3nc(Cl)c(Cl)nc3[nH]2)c1`, the activity, negative = inhibition was -19.6% [at 11.4 µM].
With `COc1ccc(C(=O)N/N=C2/C(=O)c3c(C)cc(C)cc3CC2(C)C)cc1`, the AC50 was 3.98 µM (active).
The same measure, in the same setting: in the case of `CCCC(=O)Nc1ccc(C(=O)/C=C/c2ccc(SC)cc2)cc1` it was 2.51 µM (active); in that of `Cc1noc(C)c1C(=O)N1CCC2(CCN(Cc3ccccc3)CC2)CC1`, “inactive”; in that of `COC(=O)[C@@]1(Cc2ccc(F)cc2)[C@H]2c3cc(C(=O)N4CCCC4)n(CCc4ccc(OC)c(Br)c4)c3C[C@H]2CN1C(=O)c1ccccc1`, 5.01 µM (active).
As for `Cc1ccc(CSC(N)=Nc2ccccc2)cc1C`, the AC50 is 2 µM (active).
As to `COC(=O)Nc1nc2ccc(Sc3ccccc3)cc2[nH]1`, the activity, negative = inhibition was -16.1% [at 25.6 µM].
On to `COCCNc1ncncc1-c1c(C)noc1C`, for which the AC50 entry was “inactive”.
As for `CC(C)(Oc1ccc([C@@H]2CC2(Cl)Cl)cc1)C(=O)O`, the AC50 result is “inactive”.
For `COc1ccccc1C(=O)N1CCN(c2ccccn2)CC1`, the AC50 is 7.08 µM (active).
For `O=C(Nc1cccnc1)c1ccc(COc2cc(Cl)ccc2Cl)o1`, the AC50 was 2.51 µM (active).
Take `COC(=O)c1sc2ccccc2c1-n1cccc1C(=O)C(=O)Nc1ccc(Cl)cc1`: the AC50 was 5.01 µM (active).
For the compound `CN(C)c1ncc2nc(-c3ccc(Cl)cc3)c(=O)n(C[C@H]3CCCO3)c2n1`, the AC50 entry was “inactive”.
With `O=C(CCCCCN1C(=O)c2ccccc2C1=O)NCc1ccccn1`, the AC50 result was “inactive”.
Regarding `CCn1c(=O)c2[nH]c(-c3ccccc3)nc2n(CC)c1=O`, the AC50 entry is “inactive”.
Same read-out and setting: in the case of `CCCCN(Cc1ccccc1)C(=O)c1cnc2n(c1=O)CCS2` it was “inactive”.
For `C[n+]1cc2c3c(ccc2c2ccc4cc5c(cc4c21)OCO5)OCO3`, the AC50 is 6.31 µM (active).
For `CC(C)Cn1c(N)c(C(=O)CSc2ccc3c(c2)OCCO3)c(=O)n(C)c1=O`, the AC50 is 2.51 µM (active).
Turning to `CO[C@H]1C[C@@H]2C[C@H](O)C[C@@H](CC(=O)O[C@@H](/C=C\CC(C)C)C[C@@H]3CC[C@H](C)[C@@H](C1)O3)O2`, the activity, negative = inhibition is 2.79% [at 11.4 µM].
In the case of `Cc1oc(-c2ccccc2F)nc1CSCC(=O)NCc1ccc2c(c1)OCO2`, the AC50 is 1.78 µM (active).
Regarding `Cc1nc2cncnc2n(Cc2ccccc2)c1=O`, the AC50 is 0.158 µM (active).
On to `Cc1ccccc1OCC(=O)OC1CCN(C)CC1`, for which the AC50 entry is “inactive”.
On to `CN(C)/N=N\c1nc[nH]c1C(N)=O`, for which the activity, negative = inhibition is 30.5% [at 25.6 µM].
On to `COC(=O)CSC1=C(C#N)C(c2cccc(F)c2)CC(=O)N1` (configuration not stated), for which the AC50 is 11.2 µM (active).
Turning to `O=C(N/C(=C/c1ccc(Br)cc1)c1nc2ccccc2[nH]1)c1ccco1`, the AC50 is 3.16 µM (active).
In the case of `Cn1c(CNC(=O)Nc2ccccc2)nnc1SCc1ccccc1`, the AC50 is 7.08 µM (active).
Take `Cc1cc(NC(=O)c2ccc(S(=O)(=O)Nc3ccccc3)cc2)no1`: the AC50 is 5.01 µM (active).
Turning to `CCCc1cc(C(=O)Cc2nc3ccccc3s2)c(O)cc1O`, the AC50 is 0.126 µM (active).
Regarding `CNC(=O)[C@H](C)[C@@H]1C[C@@]1(C)[C@@H](NC(=O)OCc1ccccc1)c1ccccc1`, the AC50 is 0.631 µM (active).
`CCOC(=O)C(=Cc1ccc(-c2ccsc2C(=O)OC)o1)C(=O)OCC`: the AC50 was 2.82 µM (active).
Regarding `O=C(O)CCC(=O)N1CCOc2ccc(Cl)cc21`, the AC50 entry was “inactive”.
`COc1ccc(O[C@H]2C=C[C@@H](c3ccccc3)O[C@H]2CO/N=C2/c3cc(OC)ccc3O[C@@H](c3cccc(OC)c3)[C@H]2O)cc1`: the AC50 was 0.501 µM (active).
As to `O=C(CN1CCc2ccccc21)NC(=O)NCc1ccco1`, the AC50 is 7.94 µM (active).
Same read-out and setting: for `CN(C)CC[C@H](c1ccc(Cl)cc1)c1ccccn1` the value was “inactive”.
Regarding `CCNc1ncc2nc(-c3ccc(F)cc3)c(=O)n(CCOC)c2n1`, the AC50 entry is “inactive”.
On to `CC(=O)NCCC(=O)Nc1sc2c(c1-c1nc3ccccc3[nH]1)CCCC2`, for which the half-maximal activity concentration (AC50) is 14.1 µM (active).
Consider `Cc1cccc(C(=O)c2ccccc2C(=O)O)c1O`, for which the AC50 result was “inactive”.
Regarding `COc1ccc(NC(=O)N2CCC3(CC2)CCN(S(C)(=O)=O)CC3)cc1`, the concentration at half-maximal activity (AC50) is 3.16 µM (active).
Take `Cc1ccc(S(=O)(=O)NCCn2c(C)cc3ccccc32)cc1`: the AC50 was 1 µM (active).
For the compound `COCCNc1nc(-c2ccc(C(=O)N(C)C)cc2)nc2ccccc12`, the AC50 result is “inactive”.
As to `O=C(CSCC(=O)OCn1nnc2ccccc2c1=O)Nc1ccc(Cl)cc1`, the AC50 is 11.2 µM (active).
Turning to `Cc1ccccc1CSc1nccn1-c1ccccc1`, the AC50 is 0.631 µM (active).
On to `CCOC(=O)CC1NC(=O)c2ccccc21` (configuration not stated), for which the AC50 entry was “inactive”.
On to `COc1ccccc1N1CCN(CCN2C(=O)CC3(CCCC3)CC2=O)CC1`, for which the AC50 entry was “inactive”.
For `COCCn1c(=O)c(-c2cc(F)cc(F)c2)nc2cnc(N(C)C)nc21`, the AC50 entry is “inactive”.
The same measure, in the same setting: in the case of `NC1CCN(c2cccc(Cl)n2)CC1` it was “inactive”; in that of `COc1ccc([C@@H]2CC(=O)c3c(O)cc(O)cc3O2)cc1O`, 5.01 µM (active).
On to `O=S(=O)(O)c1ccc(N=Nc2ccccc2)cc1`, for which the activity, negative = inhibition is 6.93% [at 11.4 µM].
Take `COc1ccccc1/C=N/NC(=Nc1ccc(C)cc1)c1nc2ccccc2s1`: the AC50 entry was “inactive”.
With `Cc1cccc(CNc2ncnc3ccc(-c4ccc5c(c4)OCO5)cc23)c1`, the AC50 is 5.01 µM (active).
Take `COC(=O)[C@@]1(Cc2ccc(F)cc2)[C@H]2c3cc(C(=O)N4CCCC4)n(Cc4ccc(OC(F)(F)F)cc4)c3C[C@H]2CN1C(=O)c1ccccc1`: the AC50 result is “inactive”.
On to `CCCC[C@@H]1C[C@H]1C(NC(=O)c1ccc(-c2ccccc2)cc1)c1ccc(-c2ccccc2)cc1` (some centres not stated), for which the AC50 entry is “inactive”.
As to `FC(F)(F)c1cc(CN2CCC3(CCNCC3)CC2)cc(C(F)(F)F)c1`, the AC50 entry was “inactive”.
Regarding `N#Cc1cccc(-c2nccc(NCc3ccccc3)n2)c1`, the AC50 was 10 µM (active).
Consider `COc1ccc(-c2ccc(N)[n+](CCCC(=O)O)n2)cc1`, for which the AC50 entry is “inactive”.
In the case of `Cc1noc(C)c1-c1cc(N2CCN(C)CC2)ncn1`, the AC50 result was “inactive”.
Turning to `O=c1c(-c2ccccc2)nc2cnc(N3CCOCC3)nc2n1-c1ccccc1`, the AC50 result is “inactive”.
Regarding `Nc1ncnc2c1ncn2C[C@@H](O)C(=O)O`, the activity, negative = inhibition is -17.6% [at 11.4 µM].
For the compound `Cn1ncc2c(Cl)ncnc21`, the activity, negative = inhibition is -3.14% [at 11.4 µM].
Consider `Cn1cnc2c(NCc3ccccc3)nc(NCCO)nc21`, for which the AC50 result was “inactive”.
On to `CO[C@@H](NC(N)=O)C(=O)O`, for which the activity, negative = inhibition is 20.6% [at 11.4 µM].
On the same count and under the same terms, for `c1ccc2c[n+](Cc3ccnc4ccccc34)ccc2c1` the value was 10.8% [at 11.4 µM].

As a reminder, the AC50 is the concentration giving half of the maximal activity seen.
